Reference: the supplement of paper PMC10338343
± gives the standard deviation. Whole data set: some 8,200 sequences, median “pre-steady-state target cleavage rate” near 0.024, cut for the highest 2% near 1.3. The sample holds the highest values, similar sequences and a random draw of the others, so the mix is not that of the screen.

Tested on: MIWI (PIWIL1) piRISC loaded with L1MC piRNA (30 nt)
Test: pre-steady-state target cleavage rate (min^-1); MIWI and MILI are mouse PIWI proteins and EfPiwi is from a freshwater sponge; tags in brackets are library labels; higher = faster piRNA-guided slicing of the target
Conditions: guide: L1MC piRNA 5'p-UAACUAAAUACUAUGCAAGCUGUAGGUCCU
Experimental: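 Cleave-'n-Seq: a library of target RNAs (target site embedded in constant flanks, ACAGCATTCCGCGTTAGTGATATCCG... 5' flank; DNA-blocked outside the site) at 0.1 nM was incubated with 1 nM active mouse MILI or MIWI piRISC (synthetic 5'-monophosphorylated piRNA guide) with or without 500 nM mouse GTSF1 at 33 °C for 1 min to 16 h. Uncleaved targets were sequenced and normalised to non-target controls, and the pooled three trials were fitted to a burst-and-steady-state model to give the pre-steady-state cleavage rate (min^-1; k3 is constrained to at most 1e-4). Sequence is the target site only; target names encode pairing extent (gX:gY) and contiguous / 1-mismatch / 2-mismatch / bulge geometry. Fits with R² ≤ 0 are excluded.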

[1] = auxiliary factor: 500 nM mouse GTSF1
[2] = auxiliary factor: none (no GTSF1)

Sequence | pre-steady-state target cleavage rate [1] | pre-steady-state target cleavage rate [2]
UCCUGGAUGAGCUUGCAUAGUGUUUAGUUA | 0.708 ± 0.06 | 0.0494 ± 0.01
UCCUGGAUGAGCAUGGAUAGUAUUUAGUUA | 0.475 ± 0.042 | 0.0081 ± 0.0031
UCCUGGAACACCUUGGAUAGUAUUUAGUUA | 0.286 ± 0.038 | 0.00651 ± 0.0022
UCCUGGAUGUCCUUGCUAUGUAUUUAGUAA | 0.00637 ± 0.0038 | 
AGGACCUACAUCUUGCAUAGUAUUUAGUUA | 1.39 ± 0.036 | 0.0767 ± 0.012
UCCACCUUCAGCUUGCAUAGUAUUUAGUUA | 0.933 ± 0.045 | 0.0531 ± 0.0087
UCCUGGAUGUGCUUGCAUAGUAUUUAGGUA | 0.0938 ± 0.016 | 0.0113 ± 0.0031
UCCUCCUACAGCUUGCAUAGUAAUUAGUAA | 0.347 ± 0.039 | 0.0074 ± 0.0022
UCCACCUACUGCUUGCAUAGUAUUUACUUA | 0.243 ± 0.025 | 0.0254 ± 0.0034
UGGACCUACAGGAAGCAUAGUAUUUAGUUA | 0.994 ± 0.094 | 0.00926 ± 0.0024
UCCUGGUACAGCUAGCAUAGUAAUUAGUUA | 0.379 ± 0.053 | 0.00998 ± 0.0037
UCGACGUACAGCUUGCAUAGUAUUUAGAAA | 0.288 ± 0.026 | 0.0106 ± 0.0026
AGAGACCUACAGCUUGCAUAGUAUUUAGUUA | 1.46 ± 0.067 | 0.091 ± 0.017
UCGUCCUACUGCUUGCAUAGUAUUUAGUUA | 1.14 ± 0.048 | 0.0572 ± 0.0094
UGGACCUACAGCUUGCAUAGUAUAUAGUAA | 0.356 ± 0.038 | 0.012 ± 0.0037
UCCUCCUACAGCUUAGCAUAGUAUUUAGUUA | 1.31 ± 0.054 | 0.0108 ± 0.0023
UCCUGGAUGAGCUUGCAUAGUAUUAUGUUA | 0.194 ± 0.027 | 0.0102 ± 0.0042
UCCUGCUACAGCUUGCUAUAGUAUUUAGUUA | 0.0317 ± 0.011 | 
UGGACCUACAGCUUGGAUAGUAUUUAGUUA | 1.65 ± 0.068 | 0.0735 ± 0.013
AGGAGCUACAGCUUGCAUAGUAUUUAGUUA | 1.42 ± 0.055 | 0.0984 ± 0.016

Sequence | pre-steady-state target cleavage rate [1] | pre-steady-state target cleavage rate [2]
AGGACCUACAGCUAGGAUAGUAUUUAGUUA | 1.09 ± 0.06 | 0.0102 ± 0.0018
UCGACCUACAGCUUGCAUAGUAUUUAGUA | 0.778 ± 0.039 | 0.0159 ± 0.0051
UCCACGUACAGCUUGGAUAGUAUUUAGUUA | 1.14 ± 0.065 | 0.0509 ± 0.0081
UGGACAUACAGCUUGCAUAGUAUUUAGUUA | 1.23 ± 0.05 | 0.0916 ± 0.014
UGGACCUUCAGCUUGCAUAGUAUUUAGUUA | 1.45 ± 0.067 | 0.069 ± 0.011
UCCACCUACAGCUUGAAUAGUAUUUAGUUA | 1.01 ± 0.035 | 0.0277 ± 0.0053
UCCUCCUACAGCUUGCAUAGUUUUUAGAUA | 0.228 ± 0.036 | 0.00676 ± 0.0025
UCGACCUACAGCUUGCAUAGUAUUUAGUCA | 0.947 ± 0.041 | 0.0656 ± 0.013
UGGACCUACAGCUUGCAUAGUAUAAACAAA | 0.14 ± 0.028 | 
UCCUCCUACAGCAUGGAUAGUAUUUAGUUA | 1.38 ± 0.067 | 0.0219 ± 0.0037
UCCACCUACAUCUUGCAUAGUAUUUAGUUA | 0.85 ± 0.036 | 0.0567 ± 0.0096
UCCUGGAUCAGGUUGCAAAGUAUUUAGUUA | 0.391 ± 0.036 | 0.0061 ± 0.0023
UCCUGCAACAGCUUGCAUAGAAUUUAGUUA | 0.492 ± 0.048 | 0.0261 ± 0.0079
UGGACCUACUGCUUGCAUAGUAUUUAGUUA | 1.46 ± 0.073 | 0.0611 ± 0.0097
UCGACCGACAGCUUGCAUAGUAUUUAGUUA | 1.41 ± 0.05 | 0.0741 ± 0.012
UGGACCUACAGCUUUGCAUAGUAUUUAGUUA | 1.43 ± 0.11 | 0.0449 ± 0.011
UCCUCCUACAGCUUCGAUAGUAUUUAGUAA | 0.263 ± 0.031 | 
UCGUGGUACAGCUUGCAUAGUAUUUAGUUA | 1.23 ± 0.038 | 0.0818 ± 0.014
AGGACGUACAGCUUGCAUAGUAUUUAGAAA | 0.432 ± 0.06 | 0.0172 ± 0.0052
UGGACCUACAGCUUGACAUAGUAUUUAGUUA | 0.986 ± 0.1 | 0.00706 ± 0.0031

Sequence | pre-steady-state target cleavage rate [1] | pre-steady-state target cleavage rate [2]
AGGACCUUCAGCUUGGAUAGUAUUUAGUUA | 1.48 ± 0.052 | 0.0657 ± 0.012
AGGACCUACAGCUUGGAUAGUAUUUACUUA | 0.478 ± 0.054 | 0.0287 ± 0.0043
UCGACCAACAGGUUGCAUAGUAUUUAGUUA | 1.16 ± 0.049 | 0.0326 ± 0.006
UCGACCUACAGCUAGCAUAGUAUUUAGUUA | 1.28 ± 0.053 | 0.0292 ± 0.0072
UCCUGGAUGUGCUUGCAUAGUAUUUAGGUUA | 0.191 ± 0.02 | 0.0232 ± 0.0058
UCGACCUACACGUUGCAUAGUAUUUUCAAA | 0.224 ± 0.036 | 
CGGACCUACAGCUUGCAUAGUAUUUAGUUA | 0.743 ± 0.028 | 0.06 ± 0.0088
UCCACCUACAGCUUGCAUAUUAUUUAGUUA | 1.01 ± 0.075 | 0.0312 ± 0.007
UCCUGGUACAGCUUGCUUAGUAUUUAGUUA | 0.79 ± 0.037 | 0.0523 ± 0.011
UCCACCUAUCAGCUUGCAUAGUAUUUAGUUA | 1.01 ± 0.037 | 0.0531 ± 0.011
UCCAGCAACAGCUUGCAUAGUAUUUAGUUA | 1.19 ± 0.049 | 0.0797 ± 0.014
UGGACCUACAGCUUGCAUAGUAUUUUAGUUA | 1.38 ± 0.079 | 0.0467 ± 0.012
AGGACCUACAGCAUCCAUAGUAUUUAGUUA | 0.319 ± 0.053 | 
UCCUGGUACAGCUUGCAAAGUAUUAAGUUA | 0.35 ± 0.049 | 0.0147 ± 0.0043
UCGACCUACGAGCUUGCAUAGUAUUUAGUUA | 0.737 ± 0.077 | 0.0529 ± 0.011
UCCUGGUACACCUUGCAUAGUUUUUAGUUA | 0.0764 ± 0.027 | 0.0132 ± 0.0038
UGGACCUACAGCAUGCAUAGUAUUUAGAAA | 0.5 ± 0.061 | 0.00651 ± 0.0026
UGGACCUACAGCUUGCAUACUUUUUAGUUA | 0.0337 ± 0.0046 | 0.00745 ± 0.0014
AGGACCUACAGCUUGCAUAGUAUAUAGUAA | 0.493 ± 0.058 | 0.0216 ± 0.0048
